BoNT A protease: BoNT/A light chain protease inhibitors, primary screen, biochemical, flow cytometry, MLPCN library. Botulinum neurotoxin type A light chain protease (Clostridium botulinum A str. ATCC 3502). multiplex microsphere protease substrate cleavage. inhibition, % at 10 µM. actives 0.17% (n = 360,000). AID 588499, 2011; also: plate controls were buffer without enzyme for full effect and enzyme alone for no effect
Anthrax LF inh2: Bacillus anthracis LF protease inhibitors, primary screen, biochemical, multiplex microsphere, MLPCN library. Lethal factor (Bacillus anthracis), P15917. multiplex microsphere protease cleavage assay. inhibition, % at 10 µM. actives 0.12% (n = 360,000); also: plate controls were buffer without enzyme for full effect and enzyme alone for no effect
Target sequence (P15917 whole entry, looked up): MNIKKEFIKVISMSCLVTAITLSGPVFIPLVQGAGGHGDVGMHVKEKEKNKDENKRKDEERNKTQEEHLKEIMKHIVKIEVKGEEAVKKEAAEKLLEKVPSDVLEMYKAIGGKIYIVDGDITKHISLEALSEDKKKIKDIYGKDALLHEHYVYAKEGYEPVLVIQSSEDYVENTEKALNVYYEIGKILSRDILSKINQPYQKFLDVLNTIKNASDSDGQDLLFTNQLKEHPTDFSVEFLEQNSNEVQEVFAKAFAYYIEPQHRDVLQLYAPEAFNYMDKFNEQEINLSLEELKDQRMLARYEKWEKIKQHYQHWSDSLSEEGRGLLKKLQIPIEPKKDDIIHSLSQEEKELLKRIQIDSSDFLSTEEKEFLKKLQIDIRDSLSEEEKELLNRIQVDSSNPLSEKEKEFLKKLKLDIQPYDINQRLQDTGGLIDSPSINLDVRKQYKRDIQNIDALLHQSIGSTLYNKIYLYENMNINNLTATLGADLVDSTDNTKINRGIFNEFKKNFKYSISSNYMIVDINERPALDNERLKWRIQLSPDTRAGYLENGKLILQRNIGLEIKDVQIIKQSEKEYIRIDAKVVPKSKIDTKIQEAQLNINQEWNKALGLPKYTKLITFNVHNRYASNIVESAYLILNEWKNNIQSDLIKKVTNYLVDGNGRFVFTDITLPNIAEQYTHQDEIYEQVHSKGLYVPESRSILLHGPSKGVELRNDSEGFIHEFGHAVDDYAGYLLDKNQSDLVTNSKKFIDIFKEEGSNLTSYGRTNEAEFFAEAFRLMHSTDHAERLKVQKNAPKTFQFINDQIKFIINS
Bead autofluor: counter-screen for toxin protease inhibitors: compound fluorescence; compound autofluorescence counterscreen, microsphere flow cytometry; hits give high values; fluorescence intensity (test concentration not listed); actives 3.1% (n = 360,000); AID 624483; in the data active = fluorescence intensity above about 16000; inconclusive = no clear call, values can overlap the other calls
SSB-PriA inh: inhibitors of Klebsiella pneumoniae PriA binding to SSB C-terminal tail, primary screen, biochemical, AlphaScreen. PriA–SSB C-terminal tail interaction (Klebsiella pneumoniae). AID 1272365, 2023. actives 0.6% (n = 430,000). inhibition, % at 33 µM. AlphaScreen SSBct-PriA binding, biotinylated peptide; in the data active = inhibition mostly above about 37%, no sharp cut-off; inactive = mostly below about 20%;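 also: plate controls were negative control peptide for no effect and reference peptide for full effect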
BoNT-F LC inh: BoNT/F light chain protease inhibitors, primary screen, biochemical, flow cytometry, MLPCN library. Multiplex microsphere protease cleavage assay. inhibition, % at 10 µM. actives 0.22% (n = 360,000). AID 588497, 2011; in the data active = inhibition above about 35%, passing the limit was not always enough; inconclusive = no clear call, values can overlap the other calls; also: plate controls were buffer without enzyme for full effect and enzyme alone for no effect
Numbers without * were called inactive; ? = inconclusive; · = no result given; ! = not confirmed by another sample. Shown are actives, neighbours in structure and some others; about 3.1% of the full set was active somewhere. Rule as the data show it, unless noted: active = inhibition above about 30%; inconclusive = no clear call, values can overlap the other calls; inactive = below that.

SMILES | BoNT A protease | Anthrax LF inh2 | Bead autofluor | SSB-PriA inh | BoNT-F LC inh
O=C(NCCN1CCOCC1)c1noc2c1CCc1ccccc1-2 | -3 | 0 | 23180* | -5 | -2
CCOC(=O)N1CCN(S(=O)(=O)c2c(C)cc(C)cc2C)CC1 | -1 | 1 | 4601 | -9 | -14
CC(C)(C)S(=O)(=O)c1cnc2c(-c3ccc(F)cc3)cnn2c1N | ? | 1 | 21191* | -14 | -1
Cc1cc(N2CCCC2)c(C)cc1C=O | 2 | -4 | 22088* | -7 | -17
Cn1nc([N+](=O)[O-])c(C(C#N)c2nc3ccccc3n2C)c(Cl)c1=O (stereo not given) | 0 | -2 | 2692 | 25 | -3
CC1(C)NC(=O)N(CCCOc2ccc3c(c2)CCC3)C1=O | 0 | 2 | 10934 | -9 | -4
Cc1cc(NC(=O)CSc2nc(-c3ccccc3C)ns2)no1 | · | · | · | -3 | ·
O=C(CCn1nnc2ccccc2c1=O)NCC1CCC(C(=O)O)CC1 (stereo not given) | -3 | -3 | 24413* | -9 | -1
c1ccc(-c2nn[nH]n2)nc1 | -1 | -4 | 5602 | 107*! | -3
CCOC(=O)/C(C#N)=C/C=C1\C=Cc2ccccc2N1CC | 0 | 46* | 119384* | 18 | 178*
N#Cc1nc(-c2ccco2)oc1N1CCN(c2ccccc2)CC1 | 0 | -2 | 3193 | 38* | 6
O=C(Nc1nnc(-c2ccc(Cl)cc2)o1)c1ccc(Br)cc1 | · | · | · | 1 | ·
Cc1nc2ccccc2cc1C(=O)N/N=C/c1cccs1 | 3 | 1 | 2060 | · | 38*
CCOC(=O)C(Cc1c(F)cccc1F)(NC(C)=O)C(=O)OCC | 0 | -5 | 21936* | -19 | 1
CN(C)c1cccc(C(=O)Nc2cnn([C@H]3CCOC3)c2)c1 | · | · | · | -11 | ·
Cc1ccccc1C1=NCC(=O)N(CC(=O)N2CCCCC2)c2sc(C)c(C)c21 | ? | 0 | 22255* | -12 | -2
COc1cccc(NC(=O)Cn2c(SCC(=O)N3CCOCC3)nc3ccccc32)c1 | ? | -5 | 16158* | 1 | -2
COC(=O)c1ccc2c(=O)n(CCc3ccccc3)c(N3CCN(c4ccccc4F)CC3)nc2c1 | · | · | · | 4 | ·
Cc1cc(C)c(Cn2cnc(-c3ccc([N+](=O)[O-])cc3)c2)c(C)c1 | 2 | -3 | 10440 | 50* | 1
CN(C)c1ccc(P(=O)(OCc2ccccc2)C(O)c2cccnc2)cc1 (stereo not given) | 0 | 0 | 20409* | -11 | 1
NC(=O)c1ccccc1NS(=O)(=O)Cc1noc2ccccc12 | · | · | · | -1 | ·
O=C(Nc1ccc(C(F)(F)F)cc1[N+](=O)[O-])c1ccccc1 | · | · | · | 68 | ·
CC(NC(=O)NC12CC3CC(CC(C3)C1)C2)C1CCCO1 (stereo not given) | ? | 0 | 21432* | -8 | 6
Cc1occc1-c1nnc(SCC(=O)Nc2ccccc2-c2ccccc2)n1C | 1 | 2 | 4873 | -4 | 16
COc1cc(NC(=O)c2cc(Cl)ccc2Cl)ccc1-c1cc2ccccc2oc1=O | 3 | 0 | 22732* | -14 | 6
SMILES | BoNT A protease | Anthrax LF inh2 | Bead autofluor | SSB-PriA inh | BoNT-F LC inh
N#Cc1ccccc1S(=O)(=O)N1CCC(N2CCC(Oc3ccccc3F)CC2)CC1 | · | · | · | 6 | ·
COc1cc2c(cc1OC)CN(C(=O)CSc1nc3scc(-c4ccc(C)cc4)c3c(=O)n1-c1ccccc1)CC2 | · | · | · | -23 | ·
COc1ccc2ccccc2c1CN(C)Cc1ccccc1 | -1 | -12 | 3116 | -7 | -7
CS(=O)(=O)N1CCN(c2ccc([N+](=O)[O-])c(N3CCOCC3)c2)CC1 | · | · | · | 4 | ·
COc1ccccc1C1=NN(C(=S)Nc2ccccc2)C(c2ccco2)C1 (stereo not given) | 0 | -3 | 3461 | 39*! | -6
CN1CCN(Cc2c(O)ccc3c(-c4ccccc4)cc(=O)oc23)CC1 | ? | -4 | 23428* | -13 | -2
CCCN1CCCc2cc(CCNS(=O)(=O)c3cccc(Cl)c3)ccc21 | · | · | · | 64* | ·
CCN1C(=O)C(CC(=O)Nc2ccc(OC)cc2)N(Cc2ccco2)C1=S (stereo not given) | 0 | 2 | 2351 | 6 | -3
Cc1nnc(NC(=O)CCSc2ccc(Cl)cc2)s1 | 0 | 0 | 2675 | 4 | -3
O=C(CSc1nnc(Cn2nnc(-c3ccccc3)n2)n1-c1ccccc1)Nc1ccccc1 | -2 | -10 | 9718 | -9 | -10
Cc1cccc(-n2c(N)cc(=O)nc2SCC(=O)Nc2cc(C)on2)c1 | 0 | 1 | 2379 | -11 | 7
Cc1nnsc1C(=O)N(Cc1ccco1)Cc1nn(C)c2c1CCC2 | · | · | · | -19 | ·
COc1ccc(C(=O)NN=C(C)c2ccccn2)cc1OC | · | · | · | 83* | ·
C[C@@H](CCc1ccccc1)NC(=O)c1cc(=O)c(OCc2ccc(F)cc2)cn1C | · | · | · | -14 | ·
Cc1ccc(-n2c(C(C)n3nc(C)c([N+](=O)[O-])c3C)n[nH]c2=S)cc1 (stereo not given) | 1 | 2 | 19726* | -2 | 0
c1ccc2c3c(cc(N4CCOCC4)c2c1)OC1(N2CCOCC2)CCCCC1O3 (stereo not given) | 4 | 2 | 4432 | -8 | 36*
O=C(Nc1nc(-c2ccccc2)cs1)C1CCCCN1S(=O)(=O)c1ccc(Cl)cc1 (stereo not given) | 1 | -5 | 16281* | 1 | -5
C=CCN1/C(=C(\C#N)C2=NS(=O)(=O)c3ccccc32)N(C)c2ccccc21 | -1 | -2 | 16828* | 2 | 2
O=C1OC[C@H]2CCCN2C(=O)[C@@H](CC(=O)N(CCO)Cc2ccccc2)C/C=C/CC[C@H]1Cc1ccc(F)cc1 | · | · | · | 2 | ·
COc1cc2c(cc1OC)C(C)N(S(=O)(=O)c1ccc(C)cc1)CC2 (stereo not given) | 0 | 4 | 3602 | -19 | -4
CCOc1ccc(-c2nc(NC(=O)c3cccc(OC)c3OC)sc2C)cc1 | · | · | · | -17 | ·
C=CCn1c(SCC(=O)c2cc(C)n(C(C)COC)c2C)nc2sc(C)c(C)c2c1=O (stereo not given) | ? | -18 | 19713* | 4 | 4
C1CCC2(CC1)C1=C(CCCC1)Nc1nnnn12 | -4 | -5 | 24281* | -8 | -7
Cn1c(Sc2ccc(C(F)(F)F)cc2[N+](=O)[O-])nnc1-c1ccccc1 | 3 | -6 | 18706* | 16 | 4
Oc1ccc(C=NNc2ccnc3cc(Cl)ccc23)cc1O | · | · | · | 47* | ·
SMILES | BoNT A protease | Anthrax LF inh2 | Bead autofluor | SSB-PriA inh | BoNT-F LC inh
COc1ccccc1CNC(=O)Cn1nc2c(N3CCc4ccccc4C3)nccn2c1=O | · | · | · | -13 | ·
O=C(COc1ccc2ccccc2c1)NCC(c1cccnc1)N1CCc2ccccc2C1 (stereo not given) | · | · | · | -5 | ·
COc1ccc2nc(NC(=O)c3ccoc3C)sc2c1 | 1 | 1 | 21922* | -12 | 1
COc1ccc(-c2cnc(C(=O)Nc3ccccn3)o2)cc1 | · | · | · | 1 | ·
COc1cccc(CNCC(O)(c2ccc(Cl)cc2)c2ccc(Cl)cc2)c1 | 0 | -3 | 23322* | -8 | -12
CN1C(=O)Cc2cc(NC(=O)c3ccc(-c4ccsc4)cc3)ccc21 | · | · | · | 58* | ·
